Measured values: PMC9911399, “Two distinct binding modes provide the RNA-binding protein RbFox with extraordinary sequence specificity”
Changes are numbered by the printed parent chain; changes in the protein carry UniProt numbers. The full ranking holds about 16,000 sequences; the median of “ka relative to ugcaugu” is about 0.0091, and the highest 2% start at about 0.032. Shown is part of a subset that was picked to be rich in the highest values.

T1: RBFOX1 RRM (Homo sapiens, UniProt Q9NWB1 109-208)
T1 sequence: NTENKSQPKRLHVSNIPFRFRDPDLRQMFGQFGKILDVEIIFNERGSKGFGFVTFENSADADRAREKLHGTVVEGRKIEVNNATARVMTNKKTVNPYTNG

B1: CUGGACU (DNA:RNA)
RNA: GGGAGACCGGAAUUCAGAUUGUCCCUGGACUUUAAAUCCCGUCGUAGCCACCA
DNA 1: CAATCTGAATTCCGGTCTCCC
DNA 2: TGGTGGCTACGACGGGATT
B2: AUUAGUU (DNA:RNA)
RNA: B1 RNA with C25A, G27U, G28A, A29G, C30U
DNA 1: CAATCTGAATTCCGGTCTCCC
DNA 2: TGGTGGCTACGACGGGATT
B3: UACCGUC (DNA:RNA)
RNA: GGGAGACCGGAAUUCAGAUUGUCCUACCGUCUUAAAUCCCGUCGUAGCCACCA
DNA 1: CAATCTGAATTCCGGTCTCCC
DNA 2: TGGTGGCTACGACGGGATT
B4: ACUAUCA (DNA:RNA)
RNA: B1 RNA with C25A, U26C, G27U, G28A, A29U, U31A
DNA 1: CAATCTGAATTCCGGTCTCCC
DNA 2: TGGTGGCTACGACGGGATT
B5: UGGGUGG (DNA:RNA)
RNA: B1 RNA with C25U, U26G, A29U, C30G, U31G
DNA 1: CAATCTGAATTCCGGTCTCCC
DNA 2: TGGTGGCTACGACGGGATT
B6: GUCGUUC (DNA:RNA)
RNA: B3 RNA with U25G, A26U, C28G, G29U
DNA 1: CAATCTGAATTCCGGTCTCCC
DNA 2: TGGTGGCTACGACGGGATT
B7: GUGUGCG (DNA:RNA)
RNA: B1 RNA with C25G, G28U, A29G, U31G
DNA 1: CAATCTGAATTCCGGTCTCCC
DNA 2: TGGTGGCTACGACGGGATT
B8: CCGUGCG (DNA:RNA)
RNA: B1 RNA with U26C, G28U, A29G, U31G
DNA 1: CAATCTGAATTCCGGTCTCCC
DNA 2: TGGTGGCTACGACGGGATT
B9: UUGGGGG (DNA:RNA)
RNA: B1 RNA with C25U, A29G, C30G, U31G
DNA 1: CAATCTGAATTCCGGTCTCCC
DNA 2: TGGTGGCTACGACGGGATT
B10: CGUGUCC (DNA:RNA)
RNA: B1 RNA with U26G, G27U, A29U, U31C
DNA 1: CAATCTGAATTCCGGTCTCCC
DNA 2: TGGTGGCTACGACGGGATT
B11: UUGGGUG (DNA:RNA)
RNA: B1 RNA with C25U, A29G, C30U, U31G
DNA 1: CAATCTGAATTCCGGTCTCCC
DNA 2: TGGTGGCTACGACGGGATT
B12: UUGUCCC (DNA:RNA)
RNA: B1 RNA with C25U, G28U, A29C, U31C
DNA 1: CAATCTGAATTCCGGTCTCCC
DNA 2: TGGTGGCTACGACGGGATT
B13: UUGUGUG (DNA:RNA)
RNA: B3 RNA with A26U, C27G, C28U, C31G
DNA 1: CAATCTGAATTCCGGTCTCCC
DNA 2: TGGTGGCTACGACGGGATT
B14: CUUGUCC (DNA:RNA)
RNA: B1 RNA with G27U, A29U, U31C
DNA 1: CAATCTGAATTCCGGTCTCCC
DNA 2: TGGTGGCTACGACGGGATT
B15: UUGGGAA (DNA:RNA)
RNA: B1 RNA with C25U, A29G, C30A, U31A
DNA 1: CAATCTGAATTCCGGTCTCCC
DNA 2: TGGTGGCTACGACGGGATT
B16: GUGCGUG (DNA:RNA)
RNA: B3 RNA with U25G, A26U, C27G, C31G
DNA 1: CAATCTGAATTCCGGTCTCCC
DNA 2: TGGTGGCTACGACGGGATT
B17: UUGCGUG (DNA:RNA)
RNA: B3 RNA with A26U, C27G, C31G
DNA 1: CAATCTGAATTCCGGTCTCCC
DNA 2: TGGTGGCTACGACGGGATT
B18: UUGCGUC (DNA:RNA)
RNA: B3 RNA with A26U, C27G
DNA 1: CAATCTGAATTCCGGTCTCCC
DNA 2: TGGTGGCTACGACGGGATT
B19: UCUCAAU (DNA:RNA)
RNA: B1 RNA with C25U, U26C, G27U, G28C, C30A
DNA 1: CAATCTGAATTCCGGTCTCCC
DNA 2: TGGTGGCTACGACGGGATT
B20: CGUCACC (DNA:RNA)
RNA: B1 RNA with U26G, G27U, G28C, U31C
DNA 1: CAATCTGAATTCCGGTCTCCC
DNA 2: TGGTGGCTACGACGGGATT

Biological target: T1, RBFOX1 RRM
Test: EMSA; HiTS-Eq, 1 nM pool, 10 min; buffer printed only for the single-RNA assays: 10 mM Tris pH 7.5, 150 mM NaCl, 3.4 mM EDTA, 0.001% NP-40, 30 C
Conditions: tags: His6 N-terminal (pET28a); label: 5' 32P
Method in brief: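 A pool of RNA with 7 randomized nucleotides, 5′-radiolabelled and with DNA-annealed flanks, was equilibrated at 1 nM for 10 min in 50 µL with purified RbFox RRM, wild type or mutant, across increasing protein concentrations. Free RNA was separated by 8% native PAGE, excised, reverse-transcribed, barcoded by PCR and sequenced. Relative association constants were obtained from read-count changes of each RNA species versus the control reaction and normalised to the cognate motif.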

First: B1
Second: B2
The binding signal of the first is higher: 0.00842 KA relative to UGCAUGU for the first, 0.00711 KA relative to UGCAUGU for the second.

First: B3
Second: B4
The binding signal of the first is higher: 0.0072 KA relative to UGCAUGU for the first, 0.00217 KA relative to UGCAUGU for the second.

Compared with B5, B6 is lower in binding signal: 0.0279 KA relative to UGCAUGU for the first, 0.0139 KA relative to UGCAUGU for the second.

First: B7
Second: B8
The binding signal of the first is higher: 0.0191 KA relative to UGCAUGU for the first, 0.0124 KA relative to UGCAUGU for the second.

Compared with B9, B10 is lower in binding signal: 0.0118 KA relative to UGCAUGU for the first, 0.00858 KA relative to UGCAUGU for the second.

Compared with B11, B12 is lower in binding signal: 0.0408 KA relative to UGCAUGU for the first, 0.0102 KA relative to UGCAUGU for the second.

Compared with B13, B14 is lower in binding signal: 0.0403 KA relative to UGCAUGU for the first, 0.0101 KA relative to UGCAUGU for the second.

First: B15
Second: B16
The binding signal of the first is lower: 0.0102 KA relative to UGCAUGU for the first, 0.0481 KA relative to UGCAUGU for the second.

First: B17
Second: B18
The binding signal of the first is higher: 0.0447 KA relative to UGCAUGU for the first, 0.0198 KA relative to UGCAUGU for the second.

First: B19
Second: B20
The binding signal of the first is higher: 0.0038 KA relative to UGCAUGU for the first, 0.00293 KA relative to UGCAUGU for the second.
